From PubChem BioAssay (NCATS)
Results filed as inconclusive are left out. Calls of active or inactive are those of the source. Calls follow the shape of the dose curve; as a rule, active = well fitted inhibition curve with a large enough effect; inconclusive = small, poorly fitted or top-dose-only effect, or effect the other way; inactive = no such curve, though single readings can be large or run the other way.

Assay: High Content Imaging Cell-Based qHTS for Inhibitors of the mTORC1 Signaling Pathway in MEF Cells (AID 2667);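 also: Tsc2-/- p53-/- MEFs stably re-expressing wild-type Tsc2 exposed 24 h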
Conditions: series mostly up to 38.3 µM
Description: NIH Molecular Libraries Probe Production Centers Network [MLPCN]
NIH Chemical Genomics Center [NCGC]
Assay Submitter (PI): Blenis, John; Hoffman, Greg; Harvard University
NCGC Assay Overview: The mammalian target of rapamycin (mTOR) is an intracellular serine/threonine kinase Aberrant regulation of mTOR signaling plays a causative role in a number of human diseases, including cancer, benign tumors such as lymphangioleiomyomatosis (LAM) and Tuberous Sclerosis Complex (TSC), and metabolic diseases such as diabetes and obesity. This project aims to identify inhibitors of ribosomal protein S6 (rpS6) phosphorylation. The phosphorylation of rpS6 is a key event downstream of mTOR activation. The assay uses a phospho-specific antibody of phospho-rpS6 to detect inhibitors of mTOR activation. Mutations in the Tsc1 and Tsc2 genes are the underlying genetic lesions responsible for TSC, causing constitutive activation of the mTORC1 pathway and leading to profound effects on cell metabolism. Aberrant metabolism in cancer has recently received significant attention as a target to develop therapeutic agents in the treatment of cancer.1 As Tsc2-/- cells have lost the ability to respond to energy and growth factor deprivation, these cells are unable to properly down regulate cellular biosynthetic processes in response to metabolic stress, and are thus extremely sensitive to glucose deprivation-induced death.2 A central goal of this project is to explore the unique cell survival and metabolic properties of cells with Tsc1 or Tsc2 by screening for compounds that selectively target the Tsc2-/- MEFs by screening both Tsc2-/- and WT MEF cell lines. We hope to better understand these aspects of TSC physiology in order to exploit them for therapeutic benefit.
NCGC IN Cell Assay Protocol:
For quantitative high throughput analysis of mTORC1 signaling, we developed a cell-based assay for immuno-fluorescence based detection of rpS6 phosphorylation on the Acumen Explorer that will be used a platform for the primary small molecule screen. Mouse embryonic fibroblasts (MEFs) are cultured in 1536-well plates using DMEM + 10% FBS. Twenty-four hrs after plating, test compounds (solubilized in DMSO) are delivered and incubated with the cells for 24 hrs at 37 degree Celsius. Following the incubation, media with compound is aspirated and the cells are fixed in 4% paraformaldehyde (PFA) containing PBS + 0.2% TX-100. Next, PFA is aspirated, cells are washed two times with PBS plus 0.2% TX-100 and the cells are blocked for 1 hr at room temperature (blocking buffer: LiCOR Blocking Buffer plus 0.2% TX-100). This is followed by aspiration and staining with Alexa-488 conjugated-phospho-rpS6 Ser235/236 antibody for 2 hours at room temperature (Cell Signaling Technology # 4803, 1:50 dilution in blocking buffer). Cells are washed two times with PBS plus 0.2% TX-100, and stained with 10 uM propidium iodide (PI) for 20-25 minutes for cell number measurement (1:500 dilution of Hoescht staining is also added for IN Cell imaging). Active wells which are selected (based on Acumen results) are imaged on the IN Cell 1000 (GE Healthcare) using the D360/40X and HQ480/40X excitation filters for the Hoechst and Alexa-488 cytoplasmic stains, respectively. The fluorescence emission filters used were HQ460/40M and HQ535/50M for the Hoechst and Alexa-488 cytoplasmic stains, respectively. The normalized phospho-S6 staining is calculated as the ratio of […] for the single concentration rapamycin control ([…] nM) and DMSO columns. […] Inhibition of the pathway is defined based on the normalized phospho-S6 intensity in rapamycin treated cells. Each treatment is reported as the % positive cells in the well, where thresholds are defined by selecting wells with the highest and lowest signal and differentiating between the % non-active and % active populations. […]

SMILES	outcome
N[C@@H](Cn1ccc(=O)c(O)c1)C(=O)O	inactive
CCN(CC)CCNC(=O)c1ccc(NS(C)(=O)=O)cc1	inactive
Cc1nn(-c2ccccc2)c(C)c1/C=N/N1CCN(Cc2ccccc2)CC1	inactive
Cn1cnc2c(NCc3ccccc3)nc(NCCO)nc21	inactive
COc1ccccc1N1CCN(CCN2C(=O)CC3(CCCC3)CC2=O)CC1	inactive
C[N+](C)(C)CCO	inactive
NC(N)=NCCCCN=C(N)N	inactive
O=C1NC(c2cccc([N+](=O)[O-])c2)=CCN1c1ccccc1O	inactive
Nc1ncnc2n[nH]c(Nc3ccc(F)cc3)c12	inactive
COC(=O)C1=CO[C@@H](O)[C@@H]2C(CO)=CC[C@H]12	inactive
CN(C)c1cc2c(Nc3ccc4c(cnn4Cc4ccccc4)c3)ncnc2cn1	inactive
O=C1NC(=O)/C(=C/c2ccc3c(c2)OC(F)(F)O3)S1	inactive
Brc1ccc([C@H]2CN3CCSC3=N2)cc1	inactive
